Source: PubChem
Sampled rows, rich in hits. Any-hit rate of the full collection: about 3%.
GALK inh – galactokinase (human) inhibition | Purified GALK, Kinase-Glo residual ATP luminescence | Potency, µM (titrated, usually from 57.5 µM), without a hit: at the top dose activity change, negative = inhibition, usual class: inhibitors | P51570 | 270,000 compounds, 0.007% hits | AID 1868; note: % is set by controls: 0 for no effect and ±100 for the full control effect
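GALK at 5 nM final was combined with compound, 35 uM ATP and 100 uM galactose in HEPES pH8.0 with MgCl2 and DTT. The reaction ran one hour at room temperature before luminescent ATP detection.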
A549 tox – counter-screen for Nrf2 inhibitors: cytotoxicity in A549 cells; A549 ARE-Fluc cells, CellTiter-Fluor viability, 18-24 h; Potency, µM (top dose mostly 46 µM), inactives show at the top dose activity change, negative = cytotoxicity, hits mostly inhibitors; 390,000 compounds, 0.16% hits; AID 504648; note: % is set by controls: 0 for no effect and ±100 for the full control effect
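A549 ARE-Fluc cells in 5% FBS OPTI-MEM, 5000 cells/well, rested 2 h then exposed to compounds in concentration-response for 18-24 h at 37 °C. Viability by CellTiter-Fluor fluorescence (Ex 405/Em 525) after 30 min; luciferase luminescence (BugLite, 15 min, RT) read afterwards.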
TrxR1 substrate – substrates of rat thioredoxin reductase 1; O89049; purified TrxR1 substrate turnover, NADPH consumption readout; Potency, µM (highest dose often 114 µM), without a hit: at the highest dose activity change, negative = substrate turnover; 390,000 compounds, 0.01% hits; note: % is set by controls: 0 for no effect and ±100 for the full control effect; nearly all actives have a fitted effect of over 50% in size
Target sequence (O89049 whole entry, looked up): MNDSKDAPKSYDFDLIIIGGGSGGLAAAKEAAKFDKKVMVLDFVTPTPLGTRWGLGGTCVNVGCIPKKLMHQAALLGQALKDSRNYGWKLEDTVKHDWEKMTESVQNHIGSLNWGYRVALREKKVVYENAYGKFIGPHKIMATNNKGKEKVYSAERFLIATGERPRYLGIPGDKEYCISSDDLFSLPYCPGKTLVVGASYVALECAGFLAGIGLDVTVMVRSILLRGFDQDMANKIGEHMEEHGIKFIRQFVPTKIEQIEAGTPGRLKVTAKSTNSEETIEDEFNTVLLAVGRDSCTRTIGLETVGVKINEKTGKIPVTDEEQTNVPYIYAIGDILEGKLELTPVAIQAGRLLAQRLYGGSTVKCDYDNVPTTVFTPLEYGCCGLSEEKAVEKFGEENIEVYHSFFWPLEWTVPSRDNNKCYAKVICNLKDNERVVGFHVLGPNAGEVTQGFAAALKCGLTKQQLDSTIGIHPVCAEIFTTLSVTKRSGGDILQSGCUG
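Rat TrxR1, dispensed at 90 nM, was prereduced with 400 uM NADPH (final) for 5 min at ~22 deg C, then incubated with compound 15 min before 400 uM selenite. A first-read NADPH fluorescence drop versus no-compound background flagged substrates.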
TrxR1 inh – blocks rat thioredoxin reductase 1 | O89049 | recombinant rTrxR1, NADPH fluorescence consumption, selenite substrate | AID 588453 | Potency, µM (titrated, usually from 114 µM), for the others: at the highest dose activity change, negative = inhibition, most hits filed as inhibitors | 390,000 compounds, 1% hits; note: % is set by controls: 0 for no effect and ±100 for the full control effect; nearly all actives have a fitted effect of over 65% in size
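Rat TrxR1 (90 nM in the dispensed reagent) was pre-reduced with 400 uM NADPH for 5 min at room temperature, then incubated with compound for 15 min. After 400 uM selenite was added, NADPH fluorescence (Ex 340/Em 450 nm) was followed for 8 min.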
Nrf2 activator – Nrf2 pathway activation. AREc32 ARE-luciferase reporter (MCF7-derived line), luminescence, 24 h. Potency, µM (series often up to 46.1 µM), for the others: top-dose activation, usual class: activators. 410,000 compounds, 0.31% hits; note: % of control where 0% means no effect; nearly all actives have a fitted effect of over 65% in size
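Quantitative high-throughput format: AREc32 reporter cells, 1000 per well, received compound by pin transfer and were incubated 24 hr at 37 deg C, 5% CO2, before Steady-Glo luminescence detection.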
Nrf2 inh – blocks Nrf2 signaling; AID 504444; A549 ARE-Fluc reporter, luciferase luminescence, 18-24 h; 360,000 compounds, 2.1% hits; Potency, µM (highest dose often 46 µM), for inactives: top-dose activity change, negative = inhibition, actives largely listed as inhibitors; note: % is set by controls: 0 for no effect and ±100 for the full control effect; nearly all actives have a fitted effect of over 60% in size
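Cells were seeded and rested 2 h, then exposed to compounds for 18-24 h. CellTiter-Fluor was read first as a viability measure. BugLite was added 15 min before the final luminescent read of ARE-luciferase activity in A549 cells.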
The depositor's hits bear a star; ? = inconclusive; . = no result shown; ! = not confirmed by another sample; [ ] = another dose, or the depositor's remark. Calls come from the whole dose curve; as a rule, active = well fitted curve in the direction sought with a large enough effect; inconclusive = small, poorly fitted or top-dose-only effect, or another doubt; inactive = no such curve, though single readings can be large; an effect the other way counts as inactive or inconclusive. Potency is the fitted concentration of half-maximal effect.

SMILES	GALK inh	A549 tox	TrxR1 substrate	TrxR1 inh	Nrf2 activator	Nrf2 inh
COc1ccccc1NS(=O)(=O)c1cc(NC(=O)Cc2n[nH]c(=O)c3ccccc23)ccc1Cl	.	-34%	2%[57.1 µM]	8%[57.1 µM]	15%	21µM*
Cc1ccccc1CS(=O)(=O)c1nnc([C@H](Cc2ccccc2)NC(=O)OC(C)(C)C)o1	1%	-6%[1.84 µM]	0%	0.63µM*	-1%	23µM*
COc1ccc(OC)c(NC(=O)N(C)CCc2c(C)nn(C)c2C)c1	.	1%	3%[57.1 µM]	10%[57.1 µM]	-1%	.
COc1ccc(N2CCN(CCC(N)=O)CC2)cc1	1%	8%	10%[57.1 µM]	10%[57.1 µM]	-1%	.
Cn1c(=O)n(CCCc2ccccc2)c(=O)c2c1nc1n2CCN1c1ccccc1	.	-3%	14%[11.4 µM]	10%	-1%	-1%
Cc1oc(-c2ccccc2)nc1CNC(=O)Nc1ccccc1	.	-1%	2%[57.1 µM]	1%[57.1 µM]	1%	.
CC1CCc2c(nc3ncnn3c2NCCc2ccccc2F)C1 (stereo not given)	2%	?	8%	12%	0%	3.3µM*
Cc1ccc(S(=O)(=O)N2CCCN(C)CC2)cc1	0%	11%	5%	28µM*	-1%	27%
O=C(Cn1c(=O)n(Cc2ccc3c(c2)OCO3)c(=O)c2oc3ccccc3c21)Nc1ccc(F)cc1	.	-1%	1%	10%	0%	?
COc1ccccc1N=Cc1c(C)c(C#N)c2[nH]c3ccccc3n2c1=O	-2%	-17%	-6%[57.1 µM]	32%[57.1 µM]	1%	-24%
FC(F)(F)c1ccc(N2CCOCC2)c(Nc2nc3ccccc3n3cnnc23)c1	-2%	16µM*	-9%[57.1 µM]	-3%	7%	21µM*
Cn1cc([N+](=O)[O-])c(C(=O)Nc2cc(Oc3ccccc3)cc([N+](=O)[O-])c2)n1	3%	-3%	-6%	-6%	?	9%
Cc1[nH]c(C)c2c(=O)n(Cc3ccc(Cl)cc3)ncc12	-2%	-1%	4%	23%	0%	23%
Cc1ccc2c(c1)-c1c(cnn1CC(=O)N1CCN(c3ccccc3F)CC1)CO2	.	1%	3%	12%	0%	5%
COCCCNC(=O)Cn1c(=O)n(CCCC(=O)NCc2ccc(C)cc2)c(=O)c2ccccc21	.	-2%	1%	5%	0%	1%
O=C(COc1ccccc1[N+](=O)[O-])NNC(=O)Nc1cccc2ccccc12	0%	-4%	11%	24%	14µM*	?
Cc1ccc(-c2cc(C(=O)N(Cc3ccc(C(C)(C)C)cc3)Cc3ccco3)no2)cc1	.	1%	1%	31%	0%	?
CN(C(=O)CSc1nc2ccc(NC(=O)c3cccc(F)c3)cc2s1)c1ccccc1	.	-7%	5%	28%	0%	21µM*
CCCc1ccc(C2C3=C(CC(C)(C)CC3=O)NC3=C2C(=O)c2ccccc23)cc1 (stereo not given)	-1%	?	4%	?	0%	8.2µM*
CCNC(=O)Nc1ccc2c(c1)c(=O)n(C)n2Cc1ccc(Cl)cc1	.	.	.	.	0%[9.22 µM]	.
O=C(NCc1cccnc1)c1ccc(COc2ccccc2Br)o1	0%	-1%	0%	-19%	3%	-4%
COCC(=O)N(CCc1ccc(OC)c(OC)c1)Cc1cc2cc(C)ccc2nc1Cl	0%	-1%	3%[57.1 µM]	-2%[57.1 µM]	0%	16µM*
CCOc1ccc(CNC(=O)Cn2c(=O)c3cccn3c3ccccc32)cc1	4%	-14%	7%	27%	0%	16µM*
FC(F)(F)c1cc(-c2ccc(Cl)cc2)nc(NCc2cccnc2)n1	-1%	6%[1.84 µM]	7%	23%	3%	15µM*
O=C1CC(c2ccccc2)CC(O)=C1C=Nc1ccccc1O (stereo not given)	-2%	1%	2%	13%	14µM*	-16%
SMILES	GALK inh	A549 tox	TrxR1 substrate	TrxR1 inh	Nrf2 activator	Nrf2 inh
CC(=C/c1ccccc1)/C=N/NC(=O)c1nnn(-c2nonc2N)c1CN1CCC(C)CC1	-2%	-1%	-9%	-1%	2%	-6%
COc1ccc(-c2cc(C(=O)Nc3c(C(=O)c4ccc(C)c(F)c4)oc4ccccc34)no2)cc1	.	2%	4%	16%	7%	20%
CN(C)/C=C/C(=O)c1ccc(Cl)c([N+](=O)[O-])c1	0%	-11%	-19%[11.4 µM]	31%[11.4 µM]	13µM*	3%
O=C1CCC[C@@H]2[C@@H](Cc3ccccc3)[C@@H](Nc3ccccc3)C[C@@H]3CCN1[C@@H]32	.	.	0%	8%	.	.
Cc1ccc(S(=O)(=O)c2cn(Cc3cccc(F)c3)c3cc(N4CCCC4)c(F)cc3c2=O)cc1	.	0%	41%	12%	0%	27%
O=C(COc1cccc(NC(=O)c2cccc([N+](=O)[O-])c2)c1)c1ccc(Br)cc1	-1%	?	-10%	-1%	0%	21µM*
O=C(Nc1ccc2oc(-c3ccccc3F)nc2c1)c1ccc2c(c1)OCCO2	-2%	?	53%	44%	0%	13µM*
NC1=C(Cl)C(=O)c2ccc(S(N)(=O)=O)cc2C1=O	.	5.8µM*	-16%	-58%	-4%	3.3µM*
Cc1ccc(NC(=O)CCCCCN2C(=O)[C@@H]3Cc4ccccc4CN3C2=O)c(Cl)c1	5%	-21%	-1%	9%	0%	23µM*
O=C1C2C3C=CC(C3)C2C(=O)N1CCCCCCN1C(=O)C2C3C=CC(C3)C2C1=O (stereo not given)	0%	1%	-14%[57.1 µM]	21%[57.1 µM]	-1%	15µM*
c1ccc(CNc2nc(-c3ccccn3)nc3ccccc23)cc1	0%	-17%	-1%	8%	-1%	16µM*
NCC(=O)Nc1cccc(-c2nn3c(=O)cc(N4CCNCC4)nc3s2)c1	.	-1%	.	.	.	11%
CC(=O)N1CC(C)Sc2ccc(S(=O)(=O)NCCc3ccccc3)cc21 (stereo not given)	0%	-16%	5%[57.1 µM]	1%[57.1 µM]	2%	?
C=CCNc1nnc(SC2CC(=O)N(c3ccc(OCCC)cc3)C2=O)s1 (stereo not given)	1%	4%	-7%	7.1µM*	3%	-1%
COC(=O)CSc1nnc(-c2sc3ccccc3c2Cl)o1	0%	-16%	-5%	-12%	-2%	16µM*
Cc1ccc(NC(=S)N2CCN(Cc3ccc4c(c3)OCO4)CC2)c(C)c1	.	12%	-8%	-2%	-1%	?
C=CCNc1nc2c(c(=O)n(C)c(=O)n2C)n1CC	0%	1%	3%	9%	0%	-15%
O=S(=O)(c1ccc2c(c1)OCCO2)N1CCN(S(=O)(=O)c2ccc(Cl)cc2F)CC1	.	-1%	.	.	.	4%
CCC12CN3CC(C)(CN(C1)C3c1c[nH]c3ccccc13)C2=O (stereo not given)	.	0%	0%	10%	0%	-1%
Cc1ccnc(SCc2cc(=O)c(OC(=O)c3ccc(S(=O)(=O)N(C)C)cc3)co2)n1	-2%	-8%	2%	10µM*	-1%	-6%
